# Laboratory results from PubChem BioAssay (NCI).
# This is part of a sample that, as a whole, favours compounds with a hit. Of some 79,000 tested, about 15% had one in any assay. Calls of active or inactive are those of the source. Rule as the data show it: active = growth inhibition above about 70%; inactive = the rest.
# Test: NCI Yeast Anticancer Drug Screen. Data for the bub3 strain (AID 167)
# Conditions: S. cerevisiae bub3 mutant strain, at 50.0 µM, hits give high values
# Outline: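 Readout: yeast growth inhibition, expressed relative to vehicle-only wells. The test organism is a mutant strain from a panel with lesions in DNA repair or checkpoint genes.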
row,Compound,growth inhibition
1,O=C(O)c1cccc(S(=O)(=O)NN2C(=O)CSC2c2ccccc2Cl)c1 (stereo not given),12.7% (inactive)
2,CCCCn1cccc1,26.8% (inactive)
3,Cc1cc2nnc(-c3cccc([N+](=O)[O-])c3)n2c2nnnn12,37.8% (inactive)
4,O=C(CNc1ccc(Cl)cc1Cl)NC1C=Cc2ccc(S(=O)(=O)Nc3ccc(Cl)cc3Cl)cc2C1=O (stereo not given),29.1% (inactive)
5,CC1CCC(NC(=O)NCCCl)c2ccccc21 (stereo not given),-14.2% (inactive)
6,COc1cccc(/C=C(\C#N)C(=O)c2ccccc2)c1,13.9% (inactive)
7,O=C(c1ccccc1)C(c1ccccc1)C1(O)C(=O)Nc2ccc(Br)cc21 (stereo not given),54.9% (inactive)
8,CC1=C(C)C(N(C)C)CS(=O)(=O)O1 (stereo not given),-11.2% (inactive)
9,O=C1CCC2c3ccccc3NCN12 (stereo not given),-15.2% (inactive)
10,CC1(C)C2CCC1(CC(=O)O)C(O)C2=O (stereo not given),-4.6% (inactive)
11,CCN(CC)CCOC(=O)Cc1cccc2c(=O)cc(-c3ccc(OC)cc3)oc12,-10.2% (inactive)
12,O=C1C=C(c2ccccc2)C(c2ccccc2)=C1,-5.6% (inactive)
13,COC(=O)c1cc(Cl)ccc1NC(=O)C1CCCCC1,15.2% (inactive)
14,CN(CC(=O)c1ccc(Cl)cc1)Cc1ccccc1,0.9% (inactive)
15,CS(=O)(=O)c1c(N)c2nc(Cl)cn2c2nc3ccccc3nc12,-27.1% (inactive)
16,O=c1cc(C(Br)(Br)Br)[nH]c2ccccc12,4.55% (inactive)
17,NS(=O)(=O)N1CN(S(N)(=O)=O)CN(S(N)(=O)=O)C1,9.75% (inactive)
18,CC(C)N1C(=O)NC(=O)C12CCN(Cc1ccccc1)CC2,11.6% (inactive)
19,Cc1cc(O)c(C(c2cccnc2)c2c(O)cc(C)[nH]c2=O)c(=O)[nH]1,-30.2% (inactive)
20,COc1ccc(NS(=O)(=O)c2ccc(N=Cc3c4ccccc4nc4ccccc34)cc2)nn1,93.5% (active)

row,Compound,growth inhibition
1,Cc1cc(C)cc(N=Nc2c(N)nc(N)[nH]c2=O)c1,-3.2% (inactive)
2,CCOC(=O)c1ccc(NCc2ccc3nc(OC)c(OC)nc3c2)cc1,6.85% (inactive)
3,CC(c1ccccc1)C(C)(C)O (stereo not given),-14.5% (inactive)
4,CCC(C)CC(O)CC(C)C (stereo not given),2.65% (inactive)
5,[CH3][Sn]([CH3])([O]C(=O)c1ccc2c(c1)OCO2)[O]C(=O)c1ccc2c(c1)OCO2,-9.7% (inactive)
6,CN(C)c1ccc(/C=C(/NC(=O)c2ccccc2)C(N)=O)cc1,7.6% (inactive)
7,Cc1ccc(C(=O)OC(C)C)cc1N=NN(C)C,6.45% (inactive)
8,CSc1nn(C)c2cc(C)c3ccccc3[n+]12,4.6% (inactive)
9,O=C1OCCc2c1[nH]c1ccccc21,13.5% (inactive)
10,CC(C)(O)C(O)(c1ccccc1)c1ccccc1,5.95% (inactive)
11,C/C(=N/O)c1ccc[nH]1,13.2% (inactive)
12,CCCCCC(C/C=N/N(C)C)C(O)(C(F)(F)F)C(F)(F)F (stereo not given),15.4% (inactive)
13,O=S(=O)(N/N=C/c1ccc(Cl)c(Cl)c1)c1ccccc1,13.1% (inactive)
14,COC(=O)CC1(C(=O)OC)Nc2ccc(Cl)cc2C(=O)O1 (stereo not given),-9.5% (inactive)
15,CCCCOC(=O)C(C)OC(=O)OC (stereo not given),-15.7% (inactive)
16,CCCCOC(=O)c1ccc(NC(=O)CCCN(CC)CC)cc1,14.4% (inactive)
17,CS(=O)(=O)OCCC(O)COS(C)(=O)=O (stereo not given),-12.5% (inactive)
18,Cc1ccc(O)c(C(=O)CCCC(=O)c2cc(C)ccc2O)c1,-8.3% (inactive)
19,COc1ccc(-c2cc(=O)c3c(OC)cccc3o2)c(OC)c1OC,-11.2% (inactive)
20,N/N=C(\C(=O)Nc1ccc(Cl)cc1Cl)C(c1cnc2ccccc2n1)[N+](=O)[O-] (stereo not given),-9.45% (inactive)
